Compounds with a hit are over-represented: about 12% of the library has one in this group of screens.
G9a inh = G9a (human) methyltransferase inhibition. AID 504332. hit rate 8.8% among 350,000. Potency, µM (series often up to 102 µM), inactives show at the top dose activity, negative = inhibition, most hits filed as inhibitors. G9a H3K9 monomethylation, AlphaScreen, 2 h. Q96KQ7; also: % is scaled to controls: 0 for no effect and ±100 for the full control effect; nearly all actives have a fitted effect of over 75% in size
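Methyltransferase reactions run at room temperature for 2 h (20 nM enzyme, 500 nM biotin-H3K9 peptide, 20 uM SAM) after a 15 min compound preincubation; product detected by AlphaScreen beads and anti-H3K9me1 antibody.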
BAZ2B inh = blocks human BAZ2B | Q9UIF8 | AlphaScreen BAZ2B-H3K14Ac peptide displacement | Potency, µM (series often up to 114 µM), for the others: at the top dose activity change, negative = inhibition, actives largely listed as inhibitors | hit rate 4.4% among 360,000 | AID 504333; also: % is scaled to controls: 0 for no effect and ±100 for the full control effect; nearly all actives have a fitted effect of over 60% in size
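In this displacement format the biotinylated H3(5-23) peptide acetylated at Lys14 serves as ligand at 50 nM, with BAZ2B at 50 nM in PBS pH 7.4 containing 0.01% Tween-20. Donor and acceptor beads are 10 ug/mL final.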
HP1b chromo inh = HP1-beta chromodomain-methylated histone interaction inhibition; AlphaScreen HP1-beta / biotin-H3K9me3 peptide binding; Potency, µM (doses to about 114 µM), without a hit: top-dose activity change, negative = inhibition, actives largely listed as inhibitors; hit rate 0.56% among 390,000; AID 540317; also: nearly all actives have a fitted effect of over 70% in size
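HP1-beta protein (50 nM final) preincubated 30 min at room temperature with biotinylated H3(1-18)K9me3 peptide (50 nM) in PBS pH 7.4, 0.01% Tween-20, then compound added for 30 min. AlphaScreen streptavidin donor/nickel chelate acceptor beads (10 ug/mL final), 30 min dark, luminescence read.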
PLK1 PBD inh = blocks phosphopeptide binding to human PLK1 polo-box domain. P53350. Plk1 PBD binding of FITC phosphopeptide, fluorescence polarization. Potency, µM, for the others: max response, negative = inhibition, usual class: inhibitors. hit rate 2.8% among 360,000; also: series mostly up to about 57 µM; % is scaled to controls: 0 for no effect and ±100 for the full control effect; nearly all actives have a fitted effect of over 65% in size
Sfp PPTase inh = inhibitors of Bacillus subtilis Sfp phosphopantetheinyl transferase; Q9F4F7; Biochemical Sfp PPTase activity, qHTS; Potency, µM, without a hit: largest response in the series, negative = inhibition, usual class: inhibitors; hit rate 3.5% among 310,000; AID 1490;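 also: the enzyme is Sfp with the accession as filed and its product quenches rhodamine fluorescence; 0% = enzyme reaction without inhibitor and -100% = no enzyme wells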
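Step 1, compound plus 15 nM Sfp-PPTase, 15 min, room temperature. Step 2, add rhodamine-CoA (5 uM) and BHQ-2-YbbR (12.5 uM). Step 3, read 525/598 nm fluorescence at 0 and 30 min.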
JMJD2A Tudor inh = inhibitors of human JMJD2A Tudor domain | AID 504339 | Potency, µM (top dose mostly 114 µM), inactives show at the highest dose activity change, negative = inhibition, usual class: inhibitors | hit rate 4.4% among 390,000 | O75164 | AlphaScreen JMJD2A-Tudor / H3K4me3 peptide binding; also: % is scaled to controls: 0 for no effect and ±100 for the full control effect; nearly all actives have a fitted effect of over 50% in size
* hit, by the source's call; u = inconclusive; x = not tested or not shown; [ ] = another dose, or the depositor's remark. Calls follow the shape of the dose curve; as a rule, active = well fitted curve in the direction sought with a large enough effect; inconclusive = small, poorly fitted or top-dose-only effect, or another doubt; inactive = no such curve, though single readings can be large; an effect the other way counts as inactive or inconclusive. Potency is read from the fitted curve at half-maximal effect.

SMILES	G9a inh	BAZ2B inh	HP1b chromo inh	PLK1 PBD inh	Sfp PPTase inh	JMJD2A Tudor inh
Cc1ccccc1CCNC(=O)C1CC(O)CN1C(=O)Nc1ccccc1 (stereo unspecified)	x	-2%	33%	7%	6%	-10%
O=C(ONc1ccc(N=NC(=O)c2ccccc2O)cc1)c1ccccc1	u	10µM*	-12%	u	-15%	u
Cc1cc(OCc2nc3ccccc3s2)ccc1N	10µM*	40µM*	u	11µM*	20µM*	u
COC(=O)[C@H](COC(C)(C)C)NC(=O)O[C@@H]1C(=O)c2cc(OC)ccc2O[C@H]1c1cccc(OC)c1	x	x	x	x	-3%	x
CCOC(=O)c1sc(NC(=O)c2ccoc2C)c(C(N)=O)c1C	-47%	u	15%	-4%	-10%	-9%
CCN(CC)C(=O)CSc1nnc2nnc3cc(OC)ccc3n12	35µM*	-16%	11%	24µM*	2%	-18%
O=C(COc1ccc2ccccc2c1)N/N=C/c1ccccn1	17%[0.501 µM]	9%	u	19µM*	u	u
CSC1=C(C#N)C(CC(C)C)C2=C(CCCC2=O)N1 (stereo unspecified)	-3%	8%	43%	-1%	7%	-9%
CCCCC(=O)Nc1nnc(C2=COCCO2)o1	50µM*	u	-1%	-8%	u	-2%
CCOc1ccc(NC(=O)CN(C)C(=O)CN2C(=O)NC3(CCCC3)C2=O)cc1OCC	56µM*	-6%	-11%	0%	x	-14%
Cc1ccc(OCc2cc(C(=O)N3CCN(CC(=O)NC(C)C)CC3)no2)cn1	20%	1%	10%	27µM*	15%	-22%
CCOC(=O)c1[nH]c(Cc2[nH]c(C(=O)OCC)c(C)c2CCC(=O)OC)c(CCC(=O)OC)c1C	40µM*	u	-26%	-6%	56µM*	40µM*
CC(C)(CCl)C(=O)Nc1ccc(OC(F)(F)F)cc1	-1%	10%	61%	0%	13%	1%
COc1ccc(C(=O)NC(=S)N2CCC(C)CC2)cc1Br	8%	u	51%	-3%	10%	u
CCOc1ccc(NC(=O)Cc2coc3ccc(C)cc23)cc1	42%[59 µM]	36%	66%	x	x	-13%
COc1ccc(CNC(=O)c2ccc(S(=O)(=O)NCc3ccco3)cc2)cc1	49%[2.33 µM]	2%	11%	-11%	x	-23%
C=CCn1cnc2c(nnn2Cc2ccc(F)cc2)c1=O	-7%[59 µM]	2%	43%	5%	6%	8%
O=C(CC1C(=O)Nc2ccccc2N1CC(=O)N1CCCC1)Nc1ccc(Br)cc1 (stereo unspecified)	0.28µM*	2%	28%	-2%	x	-18%
O=C1c2ccc([N+](=O)[O-])cc2C(=O)N1c1ccc(Cl)cn1	-26%	-11%	25%	-8%	5%	-13%
CCn1c(CC2C(=O)N(C)c3ccccc32)nc2ccccc2c1=O (stereo unspecified)	-31%[59 µM]	-1%	4%	x	x	-14%
COc1cccc(-c2csc(NC3OC(=O)c4c3ccc(OC)c4OC)n2)c1 (stereo unspecified)	x	79µM*	3%	-14%	-10%	-20%
Cc1ccc(N2C(=O)C(CC(=O)Nc3cccc(F)c3)N(CCc3ccccc3F)C2=O)cc1 (stereo unspecified)	34%[59 µM]	-38%	30%	x	x	-6%
CC(C)CN1CCCC2(CCN(S(=O)(=O)c3ccccc3)CC2)C1	8%[12.7 µM]	x	x	x	14%	x
COc1ccc(-n2nnc3c(SC(C(C)=O)C(=O)N(C)C)ncnc32)cc1 (stereo unspecified)	x	-26%	u	24µM*	18µM*	-32%
Cn1c(=O)c2c(n3c4ccccc4nc13)NC(=O)CC2c1ccccc1F (stereo unspecified)	-19%[59 µM]	-11%	53%	x	x	-5%
COc1ccc(CNC(=O)CCS(=O)(=O)Cc2ccc(C)cc2)c(OC)c1	7%[59 µM]	-22%	22%	4%	10%	-8%
CCCCN1CCc2nc(N3CCN(C)CC3)ncc2C1	u	-35%	46%	x	x	-8%
O=c1n(Cc2cc3c(cc2Cl)OCO3)c(=O)n2n1CC[C@H]1/C(=N\OC[C@@H](O)COCc3ccco3)[C@H]3O[C@@H]3[C@@H](O)[C@@H]12	x	x	x	x	18%	x
